Mtb FBA inh = inhibits M. tuberculosis FBA enzyme. P9WQA3. actives 2.3% (n = 360,000). AID 588726. inhibition, % at 1 µM. purified M. tuberculosis FBA, fluorescence read-out
RecA intein inh = inhibitors of M. tuberculosis RecA intein splicing. actives 0.75% (n = 290,000). inhibition, % (concentration not given with the values). cell-free RecA intein splicing, fluorescence; in the data active = inhibition above about 30%
Mtb betalactam = beta-lactam sensitization of Mtb H37Rv; M. tuberculosis H37Rv growth with meropenem, percent inhibition; inhibition, % at 25 µM; actives 0.27% (n = 330,000); call rule not given here;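 also: growth measured after seven days incubation then overnight dye step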
GDH-TPI counter-1 = counter-screen for M. tuberculosis FBA inhibitors: GDH-TPI coupled enzymes | actives 1.2% (n = 360,000) | GDH-TPI coupled enzyme counterscreen, NADH absorbance | inhibition, % at 4.8 µM; in the data active = inhibition above about 30%
UGM FP inh = Mtb UDP-galactopyranose mutase inhibition. P9WIQ1. purified UGM, fluorescence polarization probe displacement. inhibition, % at 10 µM. actives 0.06% (n = 320,000); in the data active = inhibition above about 10%, passing the limit was not always enough
Rv3671c inh = inhibits the M. tuberculosis serine protease Rv3671c | actives 0.048% (n = 320,000) | inhibition, % at 5.96 µM | P9WHR9; in the data active = inhibition above about 38%;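 also: extracellular domain of Rv3671c used as enzyme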
Target sequence (P9WHR9 whole entry, looked up, the tested form may be a part): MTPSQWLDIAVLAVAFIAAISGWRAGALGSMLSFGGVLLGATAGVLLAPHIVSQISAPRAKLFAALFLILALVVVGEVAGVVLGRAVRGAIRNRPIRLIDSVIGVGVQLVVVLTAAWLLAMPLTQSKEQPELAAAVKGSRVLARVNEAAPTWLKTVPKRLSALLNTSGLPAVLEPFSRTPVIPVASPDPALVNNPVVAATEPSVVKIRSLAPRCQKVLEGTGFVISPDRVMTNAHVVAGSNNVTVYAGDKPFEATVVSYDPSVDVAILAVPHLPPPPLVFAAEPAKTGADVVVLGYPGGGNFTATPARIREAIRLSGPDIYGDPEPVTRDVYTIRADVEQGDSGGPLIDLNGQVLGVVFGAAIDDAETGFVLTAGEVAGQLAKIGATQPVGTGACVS
Mtb FBA confirm = confirmation of M. tuberculosis fructose-bisphosphate aldolase inhibitors. shares compounds with Mtb FBA inh. purified M. tuberculosis FBA, fluorescence read-out. inhibition, % at 1 µM. actives 78% (n = 5,600). AID 651616
GDH-TPI counter-2 = counter-screen for M. tuberculosis FBA inhibitors: GDH-TPI coupled enzyme inhibition. shares compounds with Mtb FBA inh. GDH-TPI coupled enzyme counterscreen, fluorescence. inhibition, % at 1 µM. actives 81% (n = 5,600). AID 652141; in the data active = inhibition above about 10%
Of the large screens only hits and unclear results are named; the others gave an inactive call (follow-up assays come after a bar, where shown). Rows were chosen to be rich in hits. Some 4% of all compounds tested hit in one or more screens of this group. Rule as the data show it, unless noted: active = inhibition above about 27%; inactive = the rest.

CC(C)CNC(=O)C(=O)NCCC1CCCCN1S(=O)(=O)c1cccs1 (stereo not given)	none
CCCCCOc1ccc(/C=c2\sc3nc(=O)c(-c4ccccc4)nn3c2=O)cc1OC	none
CCOC(=S)SCC(=O)Nc1nc(-c2ccc(Br)cc2)cs1	none
COc1cccc(C2Nc3ccc4ccccc4c3C3=C2C(=O)CC(C)(C)C3)c1OCC(=O)O (stereo not given)	Mtb FBA inh 65 | Mtb FBA confirm 132 | GDH-TPI counter-2 114
COc1ccccc1C1Nc2ccccc2NC2=C1C(=O)CC(C)(C)C2 (stereo not given)	none
CC1CCN(CC(O)COC2CC(C)CCC2C(C)C)CC1 (stereo not given)	none
CCN1CCN(CCNC(=O)c2ccc3nc(-c4cccc(C)c4)c(-c4cccc(C)c4)nc3c2)CC1	Mtb FBA inh 30 | Mtb FBA confirm 59 | GDH-TPI counter-2 51
C=CCC(O)(CC=C)CNC(=O)c1ccc(OC)c(OC2CCN(C(C)=O)CC2)c1	none (no result: Rv3671c inh)
COc1ccc2[nH]c3c(=O)n(N)c(C)nc3c2c1	Mtb FBA inh 106 | Mtb FBA confirm 157 | GDH-TPI counter-2 137
CC(CC(=O)NNC(=O)c1ccncc1)c1ccccc1 (stereo not given)	none
Cc1cc(N2CC(C)OC(C)C2)n2cc(-c3ccccc3)nc2n1 (stereo not given)	Mtb FBA inh 63 | Mtb FBA confirm active | GDH-TPI counter-2 active
Clc1ccc(-c2nnc(-c3ccco3)o2)cc1	Mtb FBA inh 71.9 | Mtb FBA confirm active | GDH-TPI counter-2 active
O=C(O)c1ccc2nc(CO)[nH]c2c1	none
CC1(C(=O)N(CC(=O)NC2CCCC2)Cc2ccc(Cl)cc2)CC(=O)N=C2C=CC=CN21 (stereo not given)	Mtb FBA inh 89 | Mtb FBA confirm active | GDH-TPI counter-2 active
Cc1ccc(/C=C/C(=O)Nc2ncc(C)s2)o1	none
COc1ccc(CCN2C(=S)N(C)C(=O)C2CC(=O)Nc2ccc(OC)cc2)cc1 (stereo not given)	none
CCCCCCSc1ccc(-c2nc3ccc(C)cn3c2NCc2ccccc2)cc1OC	Mtb FBA inh 38 | Mtb FBA confirm 146 | GDH-TPI counter-2 110
O=C(Nc1ccccc1Cl)OC1CCCCC1	none
CC(C)Cn1c(N)c(C(=O)COC(=O)c2ccncc2)c(=O)n(C)c1=O	none
COc1ccc(Oc2coc3cc(OC(=O)/C=C/c4ccccc4)ccc3c2=O)cc1	none (no result: UGM FP inh)
O=[N+]([O-])c1ccc(O)c(C=Nc2cccc3ccccc23)c1	none
COc1ccc2c(c1)c(=O)oc1c(C)c(OCc3cc(C(=O)O)oc3C)ccc12	Mtb FBA inh 43 | Mtb FBA confirm inactive | GDH-TPI counter-2 inactive
CCN(CC)C(=O)c1ccc2nc(-c3ccccc3)c(-c3ccccc3)nc2c1	Mtb FBA inh 48 | Mtb FBA confirm 49 | GDH-TPI counter-2 40
Fc1ccc(-c2cc(C(F)(F)F)n3ncnc3n2)cc1	Mtb FBA inh 85.1 | Mtb FBA confirm 129.8 | GDH-TPI counter-2 129.4
CCOC(=O)c1nc2cc3n(c(CC(C)C)c-2c1C)CC(C)=C3C	Mtb FBA inh 27 | Mtb FBA confirm 119 | GDH-TPI counter-2 88
Cc1c(C)c2ccc(OCC(=O)NCCCn3ccnc3)c(C)c2oc1=O	Mtb FBA inh 43 | Mtb FBA confirm 153 | GDH-TPI counter-2 126
O=C(O)c1cccc(NC(=S)NC(NC(=O)c2cccc([N+](=O)[O-])c2)C(Cl)(Cl)Cl)c1 (stereo not given)	none
O=C(O)c1ccccc1N/C=C\[N+](=O)[O-]	Mtb FBA inh 32 | Mtb FBA confirm 71 | GDH-TPI counter-2 56
CSc1ccc(/C=C/C(=O)OCC(=O)NC2CCCC2)cc1	Mtb FBA inh 61, GDH-TPI counter-1 41 (no result: RecA intein inh, Mtb betalactam, UGM FP inh, Rv3671c inh) | Mtb FBA confirm active | GDH-TPI counter-2 active
Cc1c(C)c2ccc(OCC(=O)N3CCN(C(=O)C4COc5ccccc5O4)CC3)cc2oc1=O (stereo not given)	Mtb FBA inh 65.5 | Mtb FBA confirm 29.0 | GDH-TPI counter-2 17.1
O=Cc1ccc(-c2nc3ccccc3s2)o1	Mtb FBA inh 33 | Mtb FBA confirm 31 | GDH-TPI counter-2 30
CCC(C)(C)NC(=O)C(c1ccc(OC)cc1)N(C(=O)CCC(=O)Nc1cc(C)on1)c1cc(OC)ccc1OC (stereo not given)	none
COC1(OC)N=C(N)C2(C#N)C(c3ccccc3)NC(C)=CC12C#N (stereo not given)	Mtb FBA inh 62 | Mtb FBA confirm active | GDH-TPI counter-2 active
CCN(CC)CCOc1ccc(Br)cc1	none
COCc1ccc(C(=O)N2CCCC(Nc3ccc(C(C)C)cc3)C2)o1 (stereo not given)	none
Nc1ncccc1C(=O)OCC(=O)NC1CCCCCC1	Mtb FBA inh 32.8 (no result: RecA intein inh) | Mtb FBA confirm 55.7 | GDH-TPI counter-2 42.7
COc1ccccc1C(=O)OCC(=O)Nc1cccc(S(=O)(=O)N2CCCC2)c1	none (no result: RecA intein inh, Mtb betalactam, UGM FP inh, Rv3671c inh)
CCC1(c2ccc(F)cc2)NC(=O)N(CC(=O)NC2CCCC(C)C2C)C1=O (stereo not given)	none (no result: RecA intein inh)
COc1ccc(/C=N/c2oc(-c3ccccc3)cc2C#N)cc1OC	Mtb FBA inh 48.4 | Mtb FBA confirm 28.1 | GDH-TPI counter-2 24.6
Cc1ccc(-n2c(C)cc(/C=N/NC(=O)Cn3c4ccccc4c(=O)c4ccccc43)c2C)cc1	Mtb FBA inh 74 | Mtb FBA confirm 133 | GDH-TPI counter-2 119
Oc1ccc2ccccc2c1C=Nc1ccccc1-c1nc2ccccc2[nH]1	Mtb FBA inh 67 | Mtb FBA confirm 62 | GDH-TPI counter-2 38
O=C(c1ccc(-n2cncn2)c2ccoc12)N1CCOCC1	none (no result: RecA intein inh, Mtb betalactam, UGM FP inh, Rv3671c inh)
Cc1ccc(NC(=O)CSc2nnc(-c3ccoc3C)n2CCCN(C)C)cc1Cl	none (no result: RecA intein inh)
CN1c2ccccc2Oc2nnc(N3CCN(Cc4ccccc4)CC3)cc21	Mtb FBA inh 57.0 | Mtb FBA confirm 86.9 | GDH-TPI counter-2 82.3
CCOC(=O)c1c(-c2ccccc2)oc2ccc(OCC(O)CN(C)C)cc12 (stereo not given)	Mtb FBA inh 47.9 | Mtb FBA confirm 43.5 | GDH-TPI counter-2 32.2
O=C1C(NS(=O)(=O)c2ccc(Br)cc2)=C(N2CCCCC2)C(=O)c2ccccc21	none
CS(=O)(=O)Nc1ccc(-c2cncc3nccn23)cc1	Mtb FBA inh 63, GDH-TPI counter-1 35 (no result: RecA intein inh, Mtb betalactam, UGM FP inh, Rv3671c inh) | Mtb FBA confirm 65 | GDH-TPI counter-2 56
Cc1[nH]n2c(=O)c3c(nc2c1-c1ccccc1)CCCC3	none
CCOC(=O)CC1(C)NC(=O)c2c(C)sc(C(=O)OCC)c2N1 (stereo not given)	Mtb FBA inh 54.9 | Mtb FBA confirm inactive | GDH-TPI counter-2 inactive
Cc1nc2sc3c(O)cc(=O)[nH]c3c2c(C)c1C	Mtb FBA inh 33.1 | Mtb FBA confirm 73.3 | GDH-TPI counter-2 68.8
CCN1CCN(CCCNC(=O)c2cc3c(=O)[nH]c4ccccc4c3s2)CC1	Mtb FBA inh 89.0 | Mtb FBA confirm inactive | GDH-TPI counter-2 inactive
Cc1ccc2[nH]c3c(=O)n(N)c(C)nc3c2c1	Mtb FBA inh 41 | Mtb FBA confirm 39 | GDH-TPI counter-2 27
COc1ccc(-c2nc(C#N)c(NCCc3ccccc3)o2)cc1OC	Mtb FBA inh 102 | Mtb FBA confirm active | GDH-TPI counter-2 active

Screens as filed in PubChem.
